According to PubChem BioAssay:

Experiment: COS7 lysate on small-molecule microarray, probe aHis, 635 nm (AID 1123);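 also: z-score combines 667nm fluorescence intensity with signal-to-noise per printed compound spot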
Settings: COS7 cell lysate, fluorescence, higher = more signal

Compared with COCCOC(=O)N1C(=O)[C@@]2(c3ccccc31)[C@H](c1ccc(O)cc1)N1[C@H](c3ccccc3)[C@H](c3ccccc3)OC(=O)[C@H]1[C@@H]2C(=O)Nc1nc2ccccc2s1, COCCOC(=O)N1C(=O)[C@@]2(c3cc(C#CCC(C(=O)OC)C(=O)OC)ccc31)[C@H](C(=O)Nc1nc3ccccc3s1)[C@H]1C(=O)O[C@H](c3ccccc3)[C@H](c3ccccc3)N1[C@@H]2c1ccccc1OCCO is lower in composite z-score: 1.98 for the first, 1.9 for the second.

Compared with NC(=O)NCC#Cc1ccc2c(c1)[C@]1(C(=O)N2)[C@H](C(=O)Nc2nc3ccccc3s2)[C@H]2C(=O)O[C@H](c3ccccc3)[C@H](c3ccccc3)N2[C@@H]1c1ccccc1OCCO, COc1cc2c(cc1OC)CN(C(=O)[C@@H]1[C@H]3C(=O)O[C@H](c4ccccc4)[C@H](c4ccccc4)N3[C@H](c3ccccc3OCCO)[C@@]13C(=O)Nc1ccc(C#CCCO)cc13)CC2 is lower in composite z-score: 2.83 for the first, 1.88 for the second.

Compared with COCCOC(=O)N1C(=O)[C@@]2(c3ccccc31)[C@H](c1ccccc1OCCO)N1[C@H](c3ccccc3)[C@H](c3ccccc3)OC(=O)[C@H]1[C@@H]2C(=O)N1CCN(c2ncccn2)CC1, C=CCNC(=O)[C@@H]1[C@H]2C(=O)O[C@H](c3ccccc3)[C@H](c3ccccc3)N2[C@H](c2ccccc2OCCO)[C@@]12C(=O)N(C(=O)OCCOC)c1ccccc12 is lower in composite z-score: 1.59 for the first, 0.938 for the second.

First: COC(=O)[C@@]1(Cc2ccc(F)cc2)[C@H]2c3cc(C(=O)N4CCCC4)n(CCCNc4ncc(C(F)(F)F)cc4Cl)c3C[C@H]2CN1C(=O)c1ccccc1
Second: COCCOC(=O)N1C(=O)[C@@]2(c3cc(C#CCCO)ccc31)[C@H](C(=O)N1CCCCCCC1)[C@H]1C(=O)O[C@H](c3ccccc3)[C@H](c3ccccc3)N1[C@@H]2c1ccc(OCCO)cc1
The composite z-score of the first is lower: 2.01 for the first, 2.75 for the second.

First: CC(C)C[C@@H]1NC(=O)[C@@H]2C[C@H](C(=O)NCc3ccc(F)cc3)[C@H](c3cccc(OCCO)c3)N2C1=O
Second: C[N+](C)(C)CCCCNC(=O)[C@@H]1C[C@@H]2C(=O)N[C@@H](Cc3ccccc3)C(=O)N2[C@@H]1c1cccc(OCCO)c1
The composite z-score of the first is lower: 0.558 for the first, 0.959 for the second.

Going from C=CCC(OC(C)=O)[C@@H]1[C@@H](N(Cc2cc3ccccc3o2)C(=O)c2cccc3ccccc23)c2cc(OCCCO)ccc2N1C(=O)c1ccc(-c2ccccc2)cc1 (stereo not given in full) to C=CCC(OC(C)=O)[C@@H]1[C@@H](N(Cc2ccc(-c3ccccc3)cc2)C(=O)c2cccc3ccccc23)c2cc(OCCCO)ccc2N1C(=O)c1ccc(-c2ccccc2)cc1 (stereo not given in full), the composite z-score rises from 0.317 to 1.17.

First: C#C[C@H](O[Si](C#Cc1ccc(Oc2ccccc2)cc1)(C(C)C)C(C)C)c1ccccc1
Second: C=CCN1C(=O)[C@@]2(Cc3ccccc31)N=C(c1ccc(OCCCO)cc1)O[C@H]2c1ccccc1
The composite z-score of the first is lower: 0.45 for the first, 2.8 for the second.

Going from O=C1N[C@@H](Cc2ccccc2)C(=O)N2[C@@H]1C[C@@H](C(=O)O)[C@H]2c1cccc(OCCO)c1 to CN(C)CCCCCCNC(=O)[C@H]1C[C@H]2C(=O)N[C@@H](CCCCN)C(=O)N2[C@H]1c1cccc(OCCO)c1, the composite z-score rises from 0.514 to 4.1.

First: COCCCNC(=O)[C@@]1(C)c2ccccc2C(=O)N(C(C)C)[C@H]1c1ccc(CO)cc1
Second: COc1ccc(CCNC(=O)[C@@]2(C)c3ccccc3C(=O)N(C(C)C)[C@H]2c2ccc(CO)cc2)cc1
The composite z-score of the first is higher: 0.75 for the first, 0.216 for the second.

Going from COc1cc2c(cc1OC)CN(C(=O)[C@H]1[C@@H]3C(=O)O[C@@H](c4ccccc4)[C@@H](c4ccccc4)N3[C@@H](c3ccc(O)cc3)[C@]13C(=O)Nc1ccccc13)CC2 to C=CCOC(=O)[C@@H]1[C@H]2C(=O)O[C@H](c3ccccc3)[C@H](c3ccccc3)N2[C@H](c2ccc(OCCOC(=O)[C@@H]3C[C@@H]4C(=O)NCC(=O)N4[C@@H]3c3ccc(O)cc3)cc2)[C@@]12C(=O)Nc1ccc(I)cc12, the composite z-score falls from 2.34 to 1.04.

Going from C=CC1(C(=O)OC)CC=C(C(=O)OC)CC1 (stereo not given) to C=C(/C(=C/C[C@H](OC(C)=O)c1ccc(CO)o1)c1cc(C(=O)OC)ccc1OC)C(C)C, the composite z-score falls from 0.732 to 0.356.

Going from CCCC=C(CCC)[C@@H](NC(=O)c1cccs1)c1ccc(C(F)(F)F)cc1 to CCC[C@@H]1C[C@@]1(CCC)[C@@H](NS(=O)(=O)c1cccc2cccnc12)c1ccc(Cl)cc1, the composite z-score rises from 0.0705 to 1.81.

Going from COC(=O)C[C@H]1O[C@]2(C(=O)N(C)c3ccccc32)[C@@H](C)[C@@H]1[Si](C)(C)F to COC(=O)[C@H](Cc1ccccc1)N1CC2=C[C@@H](C3CC3)n3c(=O)n(C)c(=O)n3[C@H]2[C@@H]1[C@@H](O)Cc1ccccc1, the composite z-score rises from 0.597 to 0.653.

First: C=C(CC1([C@@H](NP(=O)(c2ccccc2)c2ccccc2)[C@H]2C[C@@H]2CCCC)CC1)c1ccccc1
Second: CCOC(=O)C[C@H]1[C@H](OC(=O)c2ccc(C(=O)c3ccccc3)cc2)[C@@H](NC(=O)c2ccccc2)c2cc(OCCCO)ccc2N1C(=O)c1ccc2ccccc2n1
The composite z-score of the first is higher: 2.67 for the first, 1.53 for the second.

Compared with [N-]=[N+]=Nc1ccccc1[C@H]1OC(c2ccc(OCCCO)cc2)=N[C@@]1(CCS(=O)(=O)c1ccccc1)C(N)=O, COC(=O)[C@@]1(CCC(=O)OC(C)(C)C)N=C(c2ccc(OCCCO)cc2)O[C@H]1c1ccccc1N=[N+]=[N-] is higher in composite z-score: 1.43 for the first, 1.95 for the second.

Going from C=CCNC(=O)[C@@H]1[C@H]2C(=O)O[C@H](c3ccccc3)[C@H](c3ccccc3)N2[C@H](c2ccc(O)cc2)[C@@]12C(=O)N(C(=O)OCCOC)c1ccc(C#CCNC(N)=O)cc12 to Cc1ccc(S[C@]2(C(=O)NC3CC3)CC(=O)N(Cc3ccccc3)[C@@H]2c2ccc(CO)cc2I)cc1, the composite z-score rises from 0.737 to 2.25.

First: CCCCCN1CC=CC23O[C@@H]4/C=C\CCC(C)OC(=O)C4[C@H]2C(=O)N(C(C)CO)[C@@H]3C1=O (stereo not given in full)
Second: O=C1NC(=O)C2C1C=CC(C(O)c1cccs1)N2Nc1ccc(Cl)cc1Cl (stereo not given)
The composite z-score of the first is lower: -0.0346 for the first, 1.03 for the second.

For COc1cc2c(cc1O)C(C1CC1)N(Cc1sc3ccccc3c1Cl)CC2 (stereo not given), the composite z-score was 2.69.
